# A selection: hits, their analogues and other compounds. The true share with any hit is near 3.5%.
# Pf apPOL block – Pf-apPOL inhibitors, biochemical, fluorescence | Plasmodium falciparum apicoplast DNA polymerase (apPOL) | Recombinant Pf-apPOL, molecular beacon fluorescence, 1.5 h | inhibition, % at 10 µM | hit rate 0.25% among 210,000 | AID 1794808, 2022
# mHTT CaM bind – mutant huntingtin-calmodulin interaction inhibitors – biochemical, AlphaScreen, primary screen; P42858; AlphaScreen His-mHTT/GST-CaM binding, luminescence; inhibition, % at 15 µM; hit rate 3.6% among 190,000;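 also: 0% = both proteins with DMSO and 100% = one protein alone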
# The depositor's hits bear a star; · = no result given. Rule as the data show it: active = inhibition above about 50%; inactive = the rest.
SMILES,Pf apPOL block,mHTT CaM bind
COc1ccccc1Nc1nc(-c2cccnc2)cs1,-2,25
CC(=O)NC1CCCc2c1[nH]c1ccc(C)cc21 (centres undefined),99*,5
Cc1ccnc(N2CCCC(C(=O)NCC3CCN(Cc4ccccc4C)CC3)C2)n1 (centres undefined),0,4
O=S(=O)(CCc1ccccc1)NCC1CCN(Cc2ccco2)CC1,-5,-9
Cc1cccc(CNC(=O)CCC(=O)N2CC3CCCN3c3ccccc32)c1 (centres undefined),-7,41
CCOc1cc(/C=C2\C(=O)NN(c3ccc(Br)cc3)C2=O)cc(Cl)c1O,1,35
Cn1nc(C(=O)NCc2ccccc2)c2c1CCN(C(=O)c1ccccc1F)C2,-5,53*
COc1ccc(C)cc1NCc1ccc(SC)cc1,-4,59*
CSc1cccc(NC(=O)C(=O)NCCc2ccc(Cl)cc2)c1,-5,-3
Cc1nc2c(C(=O)NC3CCCCC3C)cnn2c(C)c1Cc1cccc(Cl)c1 (centres undefined),-10,71*
Cc1cc2nn(-c3ccccc3)nc2cc1NC(=O)c1ccc2c(c1)OCCO2,-1,6
O=C1CCC(C(=O)Nc2ccc(N3CCOCC3)c(Cl)c2)=NN1,-1,·
CCCC1c2cccn2CCN1C(=O)Nc1ccc(C)c(Cl)c1 (centres undefined),-7,80*
COc1ccc(OC)c(NC(=O)N2CCCC2c2ccccc2C)c1 (centres undefined),-4,19
O=C(c1cccc(Cl)c1)N1CCC(=O)N([C@H](COCc2cccc(Cl)c2)Cc2ccccc2)CC1,-6,100*
CC(CCc1ccccc1)NC(=O)CC1CCN(C(=O)C2CCCCC2)CC1 (centres undefined),6,57*
O=C1NC(=Nc2cccc(Cl)c2Cl)S/C1=C\c1ccc(O)c(O)c1,-2,83*
O=C(c1c(F)cccc1F)N1CCN(c2ccc(Cl)c(Cl)c2)CC1,3,19
CCCOc1ccc(-c2[nH]ncc2Oc2ccccc2)c(O)c1,-4,80*
O=C(c1ccccc1Cl)N1N=C2CCCCC2C1(O)C(F)(F)F (centres undefined),-1,-2
COc1cccc(N(C(C)=O)C2=C(NC3CCCCC3)C(=O)c3ccccc3C2=O)c1,6,62*
O=C(c1ccc(C(F)(F)F)s1)N1CCc2nc3cc(-c4ccccc4)[nH]n3c(=O)c2C1,-4,-3
O=C(c1cn2c(n1)COCC2)N1CCN(c2ccccn2)CC1,0,-4
C=CCCCC(=O)Nc1ccccc1Br,67*,26
COc1ccc(C(NC(C)=O)c2ccc3cccnc3c2O)cc1 (centres undefined),4,100*
SMILES,Pf apPOL block,mHTT CaM bind
CC(=O)Nc1cccc(N2CC(C(=O)Nc3ccccc3Cl)CC2=O)c1 (centres undefined),-6,-5
O=C(Cc1cccs1)Nc1cccc(C(=O)c2ccccc2)c1,-9,-4
O=C(Nc1nnc(-c2ccc(Br)s2)o1)c1cccs1,-27,6
O=C(Cc1ccc(F)cc1)Nc1nnc(C2=COCCO2)o1,-3,51*
CCn1c(C2CCN(Cc3ccc(F)cc3)C2)nc2cccnc21 (centres undefined),-8,12
NC(=O)c1ccccc1NC(=O)c1ccccc1[N+](=O)[O-],-4,2
COc1ccc(OC)c(NC(=O)c2nn(-c3ccc(OC)cc3OC)c(=O)c3ccccc23)c1,5,20
COC(=O)c1sccc1NS(=O)(=O)c1cccc2nsnc12,1,·
COc1ccc(-c2ncc3c(n2)CCN(C(=O)Nc2ccccc2Cl)C3)cc1,-5,-7
N#Cc1ccc(C(=O)Nc2nnc3ccccn23)cc1,-5,33
COc1cc(/C=C/[N+](=O)[O-])cc(Cl)c1OCc1cccc(C(=O)O)c1,-4,57*
COc1cc(OC)c(NC(=O)c2cc3cc4ccc(C)cc4nc3o2)cc1Cl,9,-1
O=c1cc(-c2ccccc2Cl)oc2c(NS(=O)(=O)c3cc(Cl)cc(Cl)c3O)ccc(O)c12,36,97*
Cc1cc(C)n2nc(SCC(=O)Nc3cccc(Cl)c3)nc2n1,-9,6
Cc1nnsc1C(=O)NC1Cc2ccccc2C1,2,·
CC1=NN(c2ccc(C(=O)O)cc2)C(=O)/C1=C/c1ccc(N(C)C)cc1,-4,4
COc1ccc(Cl)cc1NC(=O)c1c(NCc2cccn2C)sc2c1CCCC2,-15,65*
Cn1nc(C(=O)NCc2ccccc2)c2c1CCN(C(=O)c1ccc(F)cc1)C2,3,19
